Source: PubChem BioAssay
The list is not random: actives were taken first. Their share in the collection is about 1.6%.
KCNQ2 inh: inhibitors of rat KCNQ2 potassium channel | O88943 | 1.1% of 310,000 active | AID 2156 | CHO-K1 KCNQ2, FluxOR thallium flux, 20 min; stronger effect = lower value | B-score at 10 µM;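 active = fluorescence ratio B-score at most minus 3 library SDs, with starting brightness B-score within 2 library SDs, cut at about -5.5 in these data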
Target sequence (O88943 whole entry, looked up): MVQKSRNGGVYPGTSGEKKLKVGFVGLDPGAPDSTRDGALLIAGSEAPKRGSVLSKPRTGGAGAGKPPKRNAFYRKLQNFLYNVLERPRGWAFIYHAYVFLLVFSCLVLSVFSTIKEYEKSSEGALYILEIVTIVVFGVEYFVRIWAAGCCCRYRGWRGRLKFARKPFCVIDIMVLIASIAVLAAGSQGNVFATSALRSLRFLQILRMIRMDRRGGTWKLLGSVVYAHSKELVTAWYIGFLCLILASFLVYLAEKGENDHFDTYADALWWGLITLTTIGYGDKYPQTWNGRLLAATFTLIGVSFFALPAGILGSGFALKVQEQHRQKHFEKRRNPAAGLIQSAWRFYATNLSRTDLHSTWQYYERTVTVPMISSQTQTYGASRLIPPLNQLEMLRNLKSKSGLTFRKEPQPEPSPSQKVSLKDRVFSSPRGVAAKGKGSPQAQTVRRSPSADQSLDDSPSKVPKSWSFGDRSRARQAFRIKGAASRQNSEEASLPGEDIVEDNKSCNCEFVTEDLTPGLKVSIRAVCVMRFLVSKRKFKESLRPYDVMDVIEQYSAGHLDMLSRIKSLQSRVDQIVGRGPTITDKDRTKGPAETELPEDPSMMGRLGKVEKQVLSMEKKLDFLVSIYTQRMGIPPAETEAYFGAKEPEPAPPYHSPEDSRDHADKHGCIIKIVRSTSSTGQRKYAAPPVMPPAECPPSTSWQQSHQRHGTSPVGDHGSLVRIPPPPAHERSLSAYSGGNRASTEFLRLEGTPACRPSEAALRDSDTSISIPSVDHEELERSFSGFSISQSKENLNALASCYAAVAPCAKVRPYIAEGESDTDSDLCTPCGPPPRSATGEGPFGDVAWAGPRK
KCNQ2 pot: KCNQ2 (rat) channel potentiation; CHO-K1 KCNQ2, FluxOR thallium flux fluorescence; stronger effect = higher value; O88943; B-score at 10 µM; 0.54% of 310,000 active; AID 2239;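 active = fluorescence ratio B-score at least 3 SD of library B-scores, with initial fluorescence B-score within 3 of them, cut at about 5.3 in these data; same plate scores as AID 2156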;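 note: B-score of peak minus minimum over baseline fluorescence ratio after K+ and Tl+ stimulus; positive B-score means potentiation of KCNQ2 with more thallium influx and brighter signal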
Numbers without * were called inactive.

CCOc1cc(N2CCOCC2)c(OCC)cc1NC(=O)Cc1ccc(OC)c(OC)c1 was read as KCNQ2 inh inactive.
Screening COc1ccc([C@H]2[C@H](C(=O)C(C)(C)C)N3N=Cc4ccccc4C3[C@]23N=C(c2ccccc2)OC3=O)cc1 (stereo partly drawn) returned KCNQ2 inh -9.5* and KCNQ2 pot -9.5.
For COCCCNC(=S)N1CCN(c2nc(-c3ccccc3)cs2)CC1 the results were KCNQ2 inh inactive and KCNQ2 pot 0.5.
For Cc1ccc(S(=O)(=O)N2CCN(C(=O)CCn3cncn3)CC2)cc1C the results were KCNQ2 inh inactive and KCNQ2 pot 2.
For CCNC(=O)c1ccccc1SCc1ccccc1 the results were KCNQ2 inh -7.4* and KCNQ2 pot -7.4.
`CCc1ccc(-c2cn(-c3nc(C)cc(C)n3)c(=N)o2)cc1` gave KCNQ2 inh -6.4* and KCNQ2 pot -6.4.
Screening c1ccc(CN2CCN(c3ncnc4c3[nH]c3ccccc34)CC2)cc1 returned KCNQ2 inh -8.1* and KCNQ2 pot -8.1.
For CCCC(=O)Nc1ccc(Cl)c(NC(=S)NC(=O)c2ccco2)c1 the results were KCNQ2 inh inactive.
`COc1ccccc1Nc1cc(C(=O)N2CCc3ccccc3C2)c2ccccc2n1` gave KCNQ2 inh -6.3* and KCNQ2 pot -6.3.
For Nc1nc(Nc2cccc(Cl)c2)n[nH]1 the results were KCNQ2 inh inactive and KCNQ2 pot 0.72.
For CC(C)(C)NC(=O)C(c1ccncc1)N(Cc1ccc(F)cc1)C(=O)c1ccc(-c2ccccc2)[nH]1 (stereo not drawn) the results were KCNQ2 inh inactive.
For C#CCN(C)CC/C=C1\c2ccccc2CSc2ccccc21 the results were KCNQ2 inh -6* and KCNQ2 pot -6.
For N=C1SCC(=O)N1c1ncc(Cc2ccc(F)cc2)s1 the results were KCNQ2 inh inactive and KCNQ2 pot 6.9*.
COc1cccc(-c2nn(-c3ccccc3)cc2C(=O)n2nnc3ccccc32)c1 was read as KCNQ2 inh -6.4* and KCNQ2 pot -6.4.
O=C(c1cccc(Cl)c1)N1CCC(=O)N(C(COCc2ccccc2)Cc2ccccc2)CC1 (stereo not drawn) was read as KCNQ2 inh -5.8* and KCNQ2 pot -5.8.
CSc1nc(Cc2ccccc2)nc2ccccc12 was read as KCNQ2 inh inactive.
Screening O=C(CN1CCC(NC(=O)c2ccccc2Cl)CC1)NCc1ccco1 returned KCNQ2 inh inactive.
For COC(=O)C1=C(C)N(Cc2ccccc2)C(=S)N[C@H]1c1cccc(F)c1 the results were KCNQ2 inh inactive.
`O=C1CC(=O)Nc2cc(S(=O)(=O)N3CCOc4ccc(Cl)cc43)ccc2N1` gave KCNQ2 inh inactive.
For O=C(CSC1=NS(=O)(=O)c2cc(F)ccc2N1)Nc1ccccc1 the results were KCNQ2 inh inactive.
For COC(=O)c1cn(NC(=O)Cc2ccc(OC)c(OC)c2)c(=O)c2ccccc12 the results were KCNQ2 inh inactive.
For COc1ccc(CNC(=O)c2ccc(CS(=O)(=O)Cc3ccccc3F)o2)cc1 the results were KCNQ2 inh inactive.
Cc1cccc(S(=O)(=O)NC2CCCCCCC2)c1 was read as KCNQ2 inh inactive and KCNQ2 pot 0.63.
Cc1ccc(NC(=O)Cn2cc(C(F)(F)F)cc(Cl)c2=O)cc1Cl was read as KCNQ2 inh inactive and KCNQ2 pot 1.6.
Screening Cc1cccc(CSc2nnc(-c3cccs3)n2Cc2ccco2)c1 returned KCNQ2 inh -6.1* and KCNQ2 pot -6.1.
Screening Cc1ccccc1OCc1nc(C#N)c(N2CCCC2)o1 returned KCNQ2 inh inactive.
For CCS(=O)(=O)c1ccc2oc(SCC(=O)Nc3ccc(OC)cc3OC)nc2c1 the results were KCNQ2 inh inactive and KCNQ2 pot 0.67.
For CCCCCNC(=O)CCc1ccccc1 the results were KCNQ2 inh inactive and KCNQ2 pot 0.05.
Cc1ccccc1-c1nc2ccccc2c(=O)n1/N=C/c1ccc([N+](=O)[O-])cc1 was read as KCNQ2 inh inactive.
`CNC(=O)CS(=O)(=O)CC(=O)Nc1cc(OC(C)C)c(Cl)cc1Cl` gave KCNQ2 inh inactive and KCNQ2 pot 0.67.
Screening Cc1ccc(NC(=O)C2CCN(S(=O)(=O)c3ccc4c(c3)NC(=O)C(C)S4)CC2)cc1Cl (stereo not drawn) returned KCNQ2 inh inactive and KCNQ2 pot 1.4.
Screening Cc1cccc(-c2cc(C(=O)Nc3c(C)n(C)n(-c4ccccc4)c3=O)c3ccccc3n2)c1 returned KCNQ2 inh -5.9* and KCNQ2 pot -5.9.
Screening O=C(N/C(=C\c1ccccc1)C(=O)N1CCOCC1)c1cccc(Br)c1 returned KCNQ2 inh inactive and KCNQ2 pot 1.2.
`COc1ccccc1CNC(=O)CSc1ccc(-c2cccc([N+](=O)[O-])c2)nn1` gave KCNQ2 inh inactive.
Cc1ccc(-c2csc(NC(=S)NC(=O)c3cccs3)n2)cc1 was read as KCNQ2 inh inactive and KCNQ2 pot 3.8.
`Cc1ccccc1NC(=O)CSc1nc2ccccc2c(=O)n1C` gave KCNQ2 inh inactive and KCNQ2 pot 0.07.
Screening C=C(C)C1CCC(C)=C1COC(=O)Nc1ccccc1 (stereo not drawn) returned KCNQ2 inh -5.9* and KCNQ2 pot -5.9.
Screening Cc1ccc(S(=O)(=O)/N=C/c2c(O)ccc3ccccc23)cc1 returned KCNQ2 inh inactive.
For Cc1ccc(C(=O)OCC(=O)c2c[nH]c3ccccc23)cc1 the results were KCNQ2 inh inactive and KCNQ2 pot 0.98.
Cc1ccc(/C=N/NC(=O)c2nnn(-c3nonc3N)c2CSc2ccc(Cl)cc2)o1 was read as KCNQ2 inh inactive and KCNQ2 pot 1.2.
CCN(Cc1ccncc1)Cc1cn[nH]c1-c1cc(OC)c(OC)c(OC)c1 was read as KCNQ2 inh inactive.
For CCN(CC)S(=O)(=O)c1ccc(N2CCOCC2)c(NC(=O)c2cc3ccccc3oc2=O)c1 the results were KCNQ2 inh -5.5* and KCNQ2 pot -5.5.
For CCOC(=O)c1cnc2c(C)cc(Cl)cc2c1N1CCN(C)CC1 the results were KCNQ2 inh inactive.
CC(C)c1nnc(NC(=O)c2cccc(NC(=O)C(F)(F)F)c2)s1 was read as KCNQ2 inh -5.9* and KCNQ2 pot -5.9.
Screening Cn1ncc(C#N)c1/N=C/N1CCCC1 returned KCNQ2 inh inactive and KCNQ2 pot 0.14.
`CC(C(=O)NC1CCCC1)N(C(=O)Cn1nnc(-c2ccc(F)cc2)n1)c1ccccc1F` (stereo not drawn) gave KCNQ2 inh inactive.
`Cc1ccc(S(=O)(=O)Oc2ccccc2/C=N/NC(N)=S)cc1` gave KCNQ2 inh inactive and KCNQ2 pot 0.42.
Screening CCc1cc2c(=O)[nH]c(-c3ccccn3)nc2s1 returned KCNQ2 inh inactive and KCNQ2 pot 11*.
For C=CCn1c(/N=C/c2ccc(OC)cc2)nc2ccccc21 the results were KCNQ2 inh inactive and KCNQ2 pot 1.4.
`COc1ccc(-c2cc(C(=O)N3CCN(c4ccccc4F)CC3)c3ccccc3n2)c(OC)c1` gave KCNQ2 inh -8* and KCNQ2 pot -8.
Screening CCOC(=O)c1nc(Nc2cc(Cl)ccc2OC)c2ccccc2n1 returned KCNQ2 inh inactive.
For COc1ccc(NC(=O)NCCN2CCN(c3cc(OC)ccc3OC)CC2)cc1 the results were KCNQ2 inh inactive and KCNQ2 pot 0.02.
Cc1cccc(NC(=O)N2CCCC(CNC(=O)c3ccccc3Cl)C2)c1C (stereo not drawn) was read as KCNQ2 inh -8.2* and KCNQ2 pot -8.2.
